PubChem BioAssay (NCATS)
Results filed as inconclusive are left out. Calls of active or inactive are those of the source. Calls come from the whole dose curve; as a rule, active = well fitted cell-killing curve with a large enough effect; inconclusive = small, poorly fitted or top-dose-only effect, or effect the other way; inactive = no such curve, though single readings can be large or run the other way.

experiment: Viability qHTS for spleen associated tyrosine kinase inhibitor (SYKi) drug resistant MV4-11 cells (AID 1963824); conditions: SYKi-resistant MV4-11 viability, CellTiter-Glo, 72 h; series mostly up to 45 µM; note: nearly all actives have a fitted effect of over 35% in size
How it was run: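 SYK inhibitor-resistant MV4-11 AML cells, 500 per well, added to predispensed compounds and incubated 72 hr at 37 C, 5% CO2. Viability measured by CellTiter-Glo luminescence after 10 min at room temperature.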
Potency is the fitted concentration of half-maximal effect.

Row | SMILES | Potency
1 | CCS(=O)(=O)N(Cc1cccnc1)c1cccc(-c2ccc(C#N)cc2)c1 | 20.6 µM (active)
2 | C=C1C(OC2OC(CO)C(O)C(O)C2O)CC2C(C)(C)C(O)CCC2(C)C1CC/C(C)=C\COC(=O)CC(=O)O (stereo not given) | 5.44 µM (active)
3 | COc1ccc(S(=O)(=O)Nc2c(C)cc(C)cc2C)cc1 | 20.6 µM (active)
4 | CN(CCOc1ccc(-c2ccc3c(c2)OCO3)cc1C(C)(C)C)CC(=O)O | 16.6 µM (active)
5 | NCCCNc1ccc(Nc2nccc(Nc3cc(C4CC4)[nH]n3)n2)cc1 | 0.164 µM (active)
6 | Cc1cccc(N(C)C(=S)Oc2ccc3c(c2)CCC3)c1 | 18.4 µM (active)
7 | O=S(=O)(c1cccc2c(Cl)cccc12)N1CCCNCC1 | 20.6 µM (active)
8 | COc1cc(/C=C2\CC[C@H]3COC[C@@H](c4cc(F)c(F)c(F)c4)N3C2=O)ccc1-n1cnc(C)c1 | 13 µM (active)
9 | Cc1ccccc1C(=O)Nc1ccc(C(=O)N2CCC[C@@H](O)c3cc(Cl)ccc32)c(C)c1 | 20.6 µM (active)
10 | CC1(C)CC[C@]2(C(=O)O[C@@H]3O[C@H](CO)[C@@H](O)[C@H](O)[C@H]3O)CC[C@]3(C)C(=CCC4[C@@]5(C)C[C@@H](O)[C@H](O)[C@@](C)(CO)C5[C@H](O)C[C@]43C)C2C1 (stereo not given in full) | inactive
11 | c1ccc(Nc2nc3c(s2)CCCc2[nH]ncc2-3)nc1 | 14.6 µM (active)
12 | N#Cc1ccc(Cn2cncc2CN2CCN(c3cccc(Cl)c3)C(=O)C2)cc1 | 2.95 µM (active)
13 | O=c1[nH]c2cccc(N3CCN(Cc4ccc(-c5ccccc5)cc4)CC3)c2o1 | 20.6 µM (active)
14 | Nc1ncnc2c1c(I)cn2C1OC(CO)C(O)C1O (stereo not given) | 0.411 µM (active)
15 | CC(=O)O[C@@H]1[C@@H](OC(C)=O)[C@H](C)O[C@@H](O[C@H]2[C@@H]3C=CO[C@@H](O[C@@H]4O[C@H](CO)[C@@H](O)[C@H](O)[C@H]4O)[C@@H]3[C@@]3(CO)O[C@@H]23)[C@@H]1OC(=O)/C=C/c1ccccc1 | 6.11 µM (active)
16 | C/C=C/C=C/c1cc2c(C=O)c(O)c(CC=C(C)C)cc2o1 | 18.4 µM (active)
17 | Cc1nc2ccccc2n1Cc1ccc(Cl)cc1 | 0.422 µM (active)
18 | O=C(O)CCc1nccc2c1[nH]c1ccccc12 | 23.1 µM (active)
19 | CC1(C)CC[C@]2(C(=O)O)CC[C@]3(C)C(=CCC4[C@@]5(C)CC[C@H](O[C@@H]6O[C@H](C(=O)O)[C@@H](O)[C@H](O)[C@H]6O)C(C)(CO)C5CC[C@]43C)C2C1 (stereo not given in full) | inactive
20 | C[C@@H]1O[C@@H](O[C@H]2[C@H](OC(=O)[C@]34CCC(C)(C)C[C@H]3C3=CCC5[C@@]6(C)C[C@H](O)[C@H](O[C@@H]7O[C@H](CO)[C@@H](O)[C@H](O)[C@H]7O)[C@](CO)(C(=O)O)C6CC[C@@]5(C)[C@]3(C)C[C@H]4O)OC[C@H](O)[C@@H]2O)[C@H](O)[C@H](O)[C@H]1O[C@@H]1OC[C@@H](O)[C@H](O[C@@H]2OC[C@](O)(CO)[C@H]2O)[C@H]1O (stereo not given in full) | 0.776 µM (active)

Row | SMILES | Potency
21 | CN(C)CCCCCCNC(=O)c1cccc(-c2cc(O)c3ncccc3c2)c1 | 3.26 µM (active)
22 | CC[C@@H](C)[C@@H]1OC2(C=C[C@H]1C)C[C@@H]1C[C@H](C/C=C(\C)[C@H](O[C@H]3C[C@H](OC)[C@H](O[C@H]4C[C@H](OC)[C@H](NC(C)=O)[C@H](C)O4)[C@H](C)O3)[C@H](C)/C=C/C=C3\CO[C@H]4[C@H](O)C(C)=C[C@@H](C(=O)O1)[C@@]34O)O2 (stereo not given in full) | 2.27 µM (active)
23 | CC(CCC1(O)OC2CC3C4CC=C5CC(O[C@@H]6O[C@H](CO)[C@@H](O[C@@H]7O[C@@H](C)[C@H](O)[C@@H](O)[C@H]7O)[C@H](O)[C@H]6O[C@@H]6O[C@@H](C)[C@H](O)[C@@H](O)[C@H]6O)CCC5(C)C4CCC3(C)C2C1C)CO[C@@H]1O[C@H](CO)[C@@H](O)[C@H](O)[C@H]1O (stereo not given in full) | 3.48 µM (active)
24 | CC(=O)O[C@@H]1[C@@H](O)[C@H](C)O[C@@H](O[C@H]2[C@@H]3C=CO[C@@H](O[C@@H]4O[C@H](CO)[C@@H](O)[C@H](O)[C@H]4OC(C)=O)[C@@H]3[C@@]3(CO)O[C@@H]23)[C@@H]1OC(=O)/C=C/c1ccc(O)cc1 | inactive
25 | C=C(C)C1CCC2(C(=O)O)CCC3(C(=O)O)C(CCC4C5(C)CCC(O)C(C)(C(=O)O)C5CCC43C)C12 (stereo not given) | inactive
26 | C=C1C(OC(C)=O)[C@@]23CCC4[C@](C)(C(=O)O)CCC[C@@]4(C)[C@]2(O)CC[C@H]1C3 (stereo not given in full) | inactive
27 | Cc1cccc(-c2[nH]ncc2-c2ccnc3ccccc23)n1 | 16.4 µM (active)
28 | COc1ccc(CN2CCN(C(=O)CCNC(=O)c3ccc(C(C)(C)C)cc3)CC2)cc1 | 9.2 µM (active)
29 | CC(F)(F)CN1CCOc2c(nn(-c3ccccc3Cl)c2-c2ccc(Cl)cc2)C1=O | 20.6 µM (active)
30 | CC1=CC(=O)C2C(C)(C)CCC[C@]2(C)[C@H]1CC[C@H](C)CC(=O)O (stereo not given in full) | inactive
31 | C=CC(=O)Nc1cccc(Nc2nc(Nc3ccccc3)ncc2C)c1 | 0.651 µM (active)
32 | Cn1cc(S(=O)(=O)c2ccc(Cl)cc2)c2cccc(N3CCNCC3)c21 | 13 µM (active)
33 | COc1cccc(CN(C(=O)CC(C)(C)C)C2CC(C(=O)N3CCNCC3)N(Cc3ccc4c(c3)OCO4)C2)c1 (stereo not given) | 16.4 µM (active)
34 | CC(C)(C)n1nc(-c2cccc3ccccc23)c2c(N)ncnc21 | 14.6 µM (active)
35 | CNS(=O)(=O)Nc1nccc(Cc2c(C)c3ccc(Oc4ncccn4)cc3oc2=O)c1F | 0.59 µM (active)
36 | COc1ccc(C2(CNC(=O)[C@](C)(Cc3c[nH]c4ccccc34)NC(=O)Nc3ccc([N+](=O)[O-])cc3)CCCCC2)nc1 | 20.6 µM (active)
37 | COC1OC(OC)C(O)(CCC2(C)C(C)CCC3(C)C2CC(O)C(O)C32CO2)C1O (stereo not given) | inactive
38 | [2H]C([2H])(Nc1nc(-c2ccccc2C([2H])(C([2H])([2H])[2H])C([2H])([2H])[2H])ncc1C)c1ccc(-n2ccnn2)cc1 | 11.8 µM (active)
39 | Nc1cccc(CNC(=O)c2ccc(Oc3ccc(OCc4cccc(F)c4)cc3)nc2)c1 | 16.4 µM (active)
40 | O=C(O)/C=C/c1cc2c(cc1O[C@@H]1O[C@H](CO)[C@@H](O)[C@H](O)[C@H]1O)OCO2 | inactive
